gsp antagonist = antagonizes gsp, the McCune-Albright syndrome mutation. gsp-mutant cells, cAMP HTRF, 30 min. Potency, µM (titrated, usually from 76.9 µM), hits mostly inhibitors. 340,000 tested, 0.4% active; calls by dose curve; cell line not stated here;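 also: intracellular cAMP measured with PDE inhibitor Ro 20-1724 present during compound exposure; nearly all actives have a fitted effect of over 65% in size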
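HTRF cAMP read-out (cAMP-d2 plus anti-cAMP antibody-K in lysis buffer, 30 min RT). Before lysis, cells are exposed to compounds with […] for 30 min at 37C in DPBS containing Ca/Mg, BSA and Tween 20.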
Mm-Cpn inhibitor = inhibitors of Methanococcus maripaludis chaperonin TRiC (MmCpn) | purified Mm-Cpn ATPase, ADP Transcreener TR-FRET | Potency, µM (highest dose often 76.9 µM), actives largely listed as inhibitors | 330,000 tested, 0.031% active | AID 504842; active = well fitted inhibition curve with a large enough effect; inconclusive = small, poorly fitted or top-dose-only effect; also: nearly all actives have a fitted effect of over 80% in size
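Eu-cryptate anti-ADP/ADP-d2 competition gives a ratio inversely related to ADP. Enzyme at 25 nM was pre-exposed to compound for 10 min, then given 10 uM ATP for 30 min, 37°C throughout.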
uPA generation = inhibitors of cell surface uPA generation | 330,000 tested, 0.31% active | cell surface uPA generation assay, qHTS | AID 540303 | Potency, µM (series often up to 38.3 µM), usual class: inhibitors; active = well fitted inhibition curve with a large enough effect; inconclusive = small, poorly fitted or top-dose-only effect; inactive = no such curve, though single readings can be large or run the other way; tested in mouse RAW 264.7 cells; also: nearly all actives have a fitted effect of over 55% in size
gsp agonist = agonists of gsp mutant (McCune-Albright syndrome); gsp mutant cells, cAMP HTRF, 30 min; Potency, µM (series often up to 76.9 µM), actives largely listed as activators; 340,000 tested, 0.13% active; active = well fitted activation curve with a large enough effect; inconclusive = small, poorly fitted or top-dose-only effect, or another doubt; inactive = no such curve, though single readings can be large or run the other way; cell line not stated here;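 also: phosphodiesterase inhibitor Ro 20-1724 added with compounds to block cAMP breakdown; nearly all actives have a fitted effect of over 60% in size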
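Cells stably selected in G418 were plated at 2000/well, grown 16-24 hr, then given compounds in DMSO with the PDE inhibitor […] (300 uM solution added) for 30 min at 37C; cAMP was read by HTRF.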
CCT chaperon mod = modulators of cytosolic chaperonin (CCT/TRiC) activity | activity change, % (concentration not given with the values), hits read low | AID 651819 | 360,000 tested, 0.3% active | purified chaperonin ATPase assay, HTRF ADP detection, 30 min; in the data active = activity change below about -30%
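First, chaperonin was dispensed at 40 nM or 20 nM final depending on batch activity. Next, compounds were pinned at 76 uM and ATP added at 10 uM. After 30 min at 37 °C, ADP detection reagents ran 30 min at ambient temperature.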
TSHR antag = antagonists of human thyroid stimulating hormone receptor. 330,000 tested, 0.2% active. AID 504810. activity change, negative = inhibition, % at 11.5 µM. TSHR-expressing cells, TSH-stimulated cAMP HTRF, 2 h; stronger effect = lower value;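 active = activity change below a set negative limit, meaning inhibition stronger than a set level, cut at about -70% in these data; inconclusive = activity change between two set negative limits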
Target sequence (P16473 whole entry, looked up): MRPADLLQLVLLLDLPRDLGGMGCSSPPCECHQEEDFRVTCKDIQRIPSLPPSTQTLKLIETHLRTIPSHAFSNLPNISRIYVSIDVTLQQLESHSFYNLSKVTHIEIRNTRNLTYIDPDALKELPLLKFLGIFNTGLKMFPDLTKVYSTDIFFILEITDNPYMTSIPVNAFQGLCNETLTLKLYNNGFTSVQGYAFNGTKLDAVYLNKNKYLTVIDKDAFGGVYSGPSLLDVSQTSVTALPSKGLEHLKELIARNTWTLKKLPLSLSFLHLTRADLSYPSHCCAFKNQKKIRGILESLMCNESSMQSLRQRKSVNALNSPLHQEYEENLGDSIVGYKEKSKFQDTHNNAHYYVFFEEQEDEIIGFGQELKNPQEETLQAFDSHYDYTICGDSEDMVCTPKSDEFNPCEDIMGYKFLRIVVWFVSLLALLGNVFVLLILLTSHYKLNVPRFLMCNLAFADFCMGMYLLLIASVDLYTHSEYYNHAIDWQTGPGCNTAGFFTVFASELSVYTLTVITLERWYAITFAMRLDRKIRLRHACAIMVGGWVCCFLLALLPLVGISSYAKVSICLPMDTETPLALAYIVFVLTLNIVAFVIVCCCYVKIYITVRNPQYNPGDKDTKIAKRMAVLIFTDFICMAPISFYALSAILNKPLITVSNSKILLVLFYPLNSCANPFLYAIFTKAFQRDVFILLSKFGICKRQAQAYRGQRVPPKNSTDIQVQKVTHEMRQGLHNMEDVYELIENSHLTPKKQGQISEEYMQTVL
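Antagonism was scored as loss of TSH-driven cAMP in TSHR cells, stimulated with 4nM TSH (EC80) for 2 hours at 37 deg C and detected by homogeneous HTRF competition immunoassay.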
A number is an active result; i = inactive; ? = inconclusive; nt = no result shown; [ ] = dose if it differs, or a comment. Shown are actives, neighbours in structure and some others; about 1.2% of the full set was active somewhere.

SMILES	gsp antagonist	Mm-Cpn inhibitor	uPA generation	gsp agonist	CCT chaperon mod	TSHR antag
CC(C)CCN1C(=O)c2ccc(C(=O)Nc3ccc(Br)cc3C(=O)O)cc2C1=O	35µM	i	i	i	i	i
CCCCNC(=O)c1cn(CC(C)C)c(=O)c2c1c1ccccc1n2C	i	i	i	i[15.4 µM]	i	i
CCOC(=O)c1c(NC(=O)c2cccs2)sc2c1CCC2	i	?	i	i	-33	i
O=c1c2c(nc3c(-c4cccc(Br)c4)c[nH]n13)CCCC2	i	i	i	i	i	i
CS(=O)(=O)c1cccc(C(=O)OCCCC(=O)c2ccccc2)c1	i	i	i	i	i	nt
CCN(CC)c1ccc(/C=C(\C#N)c2ccccn2)cc1	i	i	i	i[15.4 µM]	i	?
Cc1c(Cl)cccc1NC(=O)NC1CCCCC1	i	i	i	i	-40	i
COc1ccc(/C=C2\SC(N3CCCCC3)=NC2=O)cc1OC	i	i	i	i	i	i
Cc1ccc2nc(SCCCCOc3ccccc3)[nH]c2c1	40µM	i	i	i	i	i
CCCN1CCN(C(=O)c2ccccc2-c2nc3ccccc3s2)CC1	11µM	i	i	i[15.4 µM]	i	i
COc1cccc(C(=O)Nc2nnc(SCC(=O)Nc3ccc(NC(C)=O)cc3)s2)c1	i	i	2µM	?	i	i
COc1ccc2[nH]c3c4c(ccc3c2c1)C(=O)C=CC4=O	i	i	3.2µM	?	i	i
S=C(c1cn(CCOc2cccc3ccccc23)c2ccccc12)N1CCCC1	i	50.1µM	i	i[15.4 µM]	i	i
CCOc1ccccc1N1CCN(CC(=O)c2c(N)n(C)c(=O)n(C)c2=O)CC1	i	i	i	i[15.4 µM]	i	i
COc1ccc(/C=C(\C#N)C(=O)N2COCC2(C)C)cc1	i	i	i	i	i	-75.4
CC(C)CCN1C(=O)c2ccc(C(=O)Nc3cc(C(=O)O)cc(C(=O)O)c3)cc2C1=O	i	i	i	i[15.4 µM]	i	i
O=C(c1ccccc1)c1ccc(N2CCN(C(=O)c3cccc(F)c3F)CC2)c(F)c1	40µM	i	i	?	i	?
CC(C)c1nnc(NC(=O)c2nc(S(=O)(=O)Cc3ccccc3)ncc2Cl)s1	25µM	i	i	i[15.4 µM]	i	?
COc1ccc(C(=O)NNC(=O)c2ccccn2)cc1	i	i	3.16µM	i	i	i
COc1cc2sc(-c3ccccc3OC)c(-c3ccc(OCCN4CCOCC4)cc3)c2cc1OC	i	45µM	?	nt	i	i
CCOCCCNC(=O)c1cc2cc3cc(OC)ccc3nc2o1	i	i	i	i	i	i
CC1CCCN(C(=O)COC(=O)CNC(=O)c2sc3ccccc3c2Cl)C1 (centres undefined)	i	i	i	31.6µM	i	i
CN(Cc1ccccc1)C(=O)c1[nH]c(C(F)(F)F)nc1-c1ccccc1	nt	nt	nt	nt	i	nt
CC(C)CN1C(=O)c2ccc(C(=O)Nc3ccncc3)cc2C1=O	28µM	i	nt	i	i	i
CCn1nc([N+](=O)[O-])c(C(C#N)c2nc3cc(C(F)(F)F)ccc3s2)c(Cl)c1=O (centres undefined)	28µM	i	nt	i	i	-88
SMILES	gsp antagonist	Mm-Cpn inhibitor	uPA generation	gsp agonist	CCT chaperon mod	TSHR antag
O=[N+]([O-])c1ccc(N=Nc2ccc(O)c3ccccc23)cc1	25µM	nt	i	i	i	nt
Cc1cc(=O)n2nc(N3CCCC3C(=O)Nc3ccc(C(C)C)cc3)sc2n1 (centres undefined)	i	i	i	?	i	i
COc1cc(C(=O)OCC(=O)Nc2sccc2C(N)=O)cc(OC)c1OC	i	i	3.2µM	i	i	i
CCOC(=O)C1CCCN(C(=O)c2ccc3c(c2)N(Cc2ccccc2)C(=O)c2ccccc2S3=O)C1 (centres undefined)	8.9µM	i	i	i[15.4 µM]	i	i
COc1cc(C(=O)Nc2ccc(N3CCN(C(=O)c4ccc(C)cc4)CC3)cc2)cc(OC)c1OC	i	i	i	i	i	i
Cc1ccsc1/C=C1\Oc2cc(O)ccc2C1=O	nt	nt	nt	?	i	nt
Cc1cc(N2CCC(C(=O)Nc3ccc(F)cc3)CC2)nc(-c2ccccc2)n1	i	i	i	?	i	i
COc1cccc(OC)c1C(=O)Nc1sc2c(c1C#N)CCC2	i	i	i	i[15.4 µM]	i	-118
COc1ccc(-n2sc3ccc(F)cc3c2=O)cc1	?	i	10µM	nt	i	i
COc1ccccc1NC(=O)CSc1nnnn1-c1ccc(C)cc1	i	i	i	i	i	i
N/C(CCN1CCOCC1)=N/O	i	i	i	i	i	i
O=C(Cc1ccc(S(=O)(=O)N2CCCC2)s1)N1CCN(c2ccccc2)CC1	i	i	i	i[15.4 µM]	-93	i
CCOc1ccc(CN2CCNC(=O)C2CC(=O)N(C)Cc2nonc2C)cc1 (centres undefined)	i	i	i	?	i	i
O=C(Nc1ccccc1C(=O)N/N=C/c1ccc(O)cc1)c1ccccc1	?	i	7.1µM	i	i	i
c1ccc(CCc2nc(-c3ccccc3)no2)cc1	i	i	i	i	i	i
NNC(=O)c1cc2cc(Oc3ccccc3)ccc2[nH]1	i	i	i	i[15.4 µM]	i	i
O=S(=O)(Nc1nc2ccccc2nc1Cl)c1ccc(Cl)cc1	i	i	i	i[15.4 µM]	i	i
CCNC(=S)Nc1ccc(OCC)cc1	i	i	i	i	i	i
O=C(Oc1ccc(C(=S)N2CCOCC2)cc1)c1cccc(Cl)c1	i	i	i	i[15.4 µM]	-63	i
CC(OC(=O)COc1cccc2c1OC(C)(C)C2)C(=O)Nc1ccc(S(N)(=O)=O)cc1 (centres undefined)	i	i	i	i	i	i
O=C(CSc1nc(O)cc(=O)n1-c1ccccc1)Nc1ccc2c3c(cccc13)CC2	7.1µM	i	i	i[15.4 µM]	i	i
Cc1nn(Cc2nc(-c3cccs3)no2)c(C)c1Br	i	i	i	i	i	-72
COc1ccc2c(CC(=O)Nc3ccc4nc(N5CCOCC5)sc4c3)coc2c1	nt	nt	nt	i	i	nt
O=[N+]([O-])c1ccc(O)c(Nc2ncnc3ccc(Br)cc23)c1	35µM	i	i	i	i	?
O=C1NC(=S)SC1=C1CCCCCC1	i	i	i	?	i	-81
CC(=O)N1c2ccc(S(=O)(=O)N3CCC(C(=O)N4CCC(C)CC4)CC3)cc2CC1C (centres undefined)	i	i	i	i	i	i
Cc1nc(NC(=O)CCl)sc1C(=O)N(C)C	i	i	10µM	i	i	i
O=C(c1ccccc1-c1ccccc1)N1CCCC1	i	i	i	i	i	i
COc1ccc(/C(O)=C2/C(=O)C(=O)N(Cc3cccnc3)C2c2ccccn2)cc1 (centres undefined)	i	i	i	?	i	i
COc1cc(C(=O)NCCNC(=O)c2cnccn2)cc(OC)c1OC	i	i	i	i[15.4 µM]	i	-82

Screening data: PubChem BioAssay, National Center for Advancing Translational Sciences (NCATS)
